Source: PubChem
WT yeast gro inh: growth inhibition of WT yeast, mitochondrial fusion screen; mitochondrial fusion phenotypic screen, WT strain; AID 1362; inhibition, % at 10 µM; actives 2.1% (n = 190,000); in the data active means inhibition above about 58%; tested in S. cerevisiae
CHOP inh: blocks CHOP induction under ER stress | AID 2732 | inhibition, % at 10 µM | actives 3.8% (n = 220,000) | CHO-K1 CHOP-promoter luciferase, tunicamycin-induced, 15-18 h;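 active means compounds that reduced the stress-induced luciferase reporter signal by more than about 70% of percent inhibition, limit read from the data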;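 further: 0% = tunicamycin plus vehicle and 100% = wells without tunicamycin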
Arbovirus inh: antivirals against arbovirus infection; arbovirus infection cell-based antiviral screen; inhibition, % at 10 µM; actives 0.37% (n = 200,000); AID 1251; in the data active means inhibition above about 30%
Lmaj promast: Leishmania major promastigote growth inhibition; Leishmania major promastigotes, resazurin fluorescence viability; inhibition, % at 10 µM; actives 9% (n = 200,000); in the data active means inhibition above about 50%;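 further: promastigotes grown with compound for 44 hours at 28 °C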
The depositor's hits bear a star; nt = no result given. Shown are actives, neighbours in structure and some others; about 12% of the full set was active somewhere.

SMILES | WT yeast gro inh | CHOP inh | Arbovirus inh | Lmaj promast
O=C(O)c1ccc(CSc2ccccn2)cc1 | 10.8 | -10.7 | -0.3 | -9.5
CC(=O)c1ccccc1OCC(O)CN1CCN(C(c2ccccc2)c2ccccc2)CC1 (configuration not stated) | 3.9 | 75.4* | -22.7 | 41.0
CCC(Oc1cc(Cl)ccc1Cl)C(=O)NNC(=O)CCC(=O)O (configuration not stated) | -10.9 | 6.8 | 3.9 | -3.2
Cc1ccc(NC(=O)c2ccco2)c([N+](=O)[O-])c1 | 13.1 | -7.1 | -6.9 | 1.1
Cc1noc(C)c1S(=O)(=O)N1CCC(C(=O)N2CCN(c3ccccc3Cl)CC2)CC1 | 12.3 | 12.0 | 0.2 | 96.5*
CCO[C@@H]1OC(C(=O)N2CCOCC2)=C[C@H](c2ccccc2)[C@H]1CCCO | -4.2 | 13.8 | 3.0 | -4.0
c1ccc(-c2ccc3c(c2)NCCN3)cc1 | nt | -35.3 | nt | nt
COc1ccccc1NS(=O)(=O)c1cc(NC(=O)/C=C/c2cccs2)ccc1N1CCOCC1 | 4.3 | 9.8 | 2.2 | 98.8*
O=S(=O)(Nc1nc2ccccc2nc1Nc1ccc2c(c1)OCCO2)c1cccs1 | 32.3 | 24.9 | 26.0 | 53.2*
CCOC(=O)c1c(NC(=O)Cn2cnc([N+](=O)[O-])n2)sc2c1CCC(C)C2 (configuration not stated) | -8.4 | 60.9 | -9.7 | 97.9*
CCOc1cc(/C=N/n2cnnc2)ccc1OCC(=O)Nc1ccccc1OC | 5.0 | 34.7 | 0.9 | 0.5
FC(F)(F)COc1ccc(-c2nnc(SCc3ccccc3)o2)cn1 | nt | -22.0 | nt | nt
CCC(C)(C)NC(=O)CN(C(=O)c1snc(C(N)=O)c1N)c1ccc2c(c1)OCCO2 | 73.4* | 7.5 | 2.2 | 13.4
O=C(NNc1c2ccccc2nc2ccccc12)c1ccccc1O | 27.4 | 17.6 | -7.3 | 21.0
Cc1ccc(S(=O)(=O)NCCc2cccs2)cc1 | nt | 9.3 | nt | nt
CCCC1CCC(c2nc(-c3cccnc3)no2)CC1 (configuration not stated) | 30.9 | 89.3* | -7.3 | -4.4
O=C1CC(C(=O)Nc2cc(Cl)ccc2Cl)n2ncnc2N1 (configuration not stated) | -0.5 | -6.2 | 1.5 | -6.0
CC(C)CC(=O)Nc1ccc2nn(-c3ccccc3)nc2c1 | 11.5 | 28.2 | -10.7 | -1.5
CN(C)CC(C)(C)NS(=O)(=O)c1ccc(Cl)cc1 | -1.3 | -12.4 | 2.5 | -5.1
CN(C)C(=O)C(NC(=O)c1ccccc1)=C(Cl)Cl | -13.2 | 16.7 | 2.2 | 1.6
OCC(CO)(CO)N=Cc1c(O)ccc2ccccc12 | 15.6 | -2.8 | 23.3 | 96.8*
COC(=O)C1(C)Cc2cc(OC(C)=O)c(OC(C)=O)cc2N1 (configuration not stated) | nt | -5.4 | nt | nt
COc1ccc(-c2nc(N)ncc2-c2csc(C)n2)c(O)c1 | -6.0 | 73.2* | 2.0 | 19.6
CN(C)CCC(=O)c1ccc(Cl)cc1 | 15.4 | 4.3 | 1.1 | 99.8*
Cc1ccc(Nc2nnc(SCC(=O)N(C)C3CCS(=O)(=O)C3)s2)cc1 (configuration not stated) | -12.2 | 8.9 | 4.6 | 55.6*
SMILES | WT yeast gro inh | CHOP inh | Arbovirus inh | Lmaj promast
CN(Cc1ccccc1)S(=O)(=O)c1ccc(OCC(=O)Nc2cccc([N+](=O)[O-])c2)cc1 | -14.2 | 1.2 | 2.3 | -5.8
COC(=O)C1C(=O)NC(SC)=C(C#N)C1c1ccccc1F (configuration not stated) | -7.2 | -9.0 | -2.4 | 81.8*
Cc1cnc(Nc2nc3ccccc3o2)nc1C(=O)Nc1cccc(C(F)(F)F)c1 | -8.8 | 91.1* | -11.8 | 2.2
Cn1nnc(C(O)CNCc2cccs2)n1 (configuration not stated) | nt | 8.5 | 1.7 | -3.1
CCc1cccc(NC(=O)C(NC(=O)C2CCCCC2)C(C)C)c1 (configuration not stated) | -3.0 | 14.7 | 1.4 | 4.1
COc1ccccc1CCNC(=O)/C(=C/c1cccnc1)NC(=O)c1ccccc1 | 10.3 | 2.2 | 7.7 | 9.2
NNC(=O)CCCCCCCCCCOCCCCO | nt | 8.6 | nt | nt
O=C(C1CCCO1)N1CCN(C(=S)Nc2ccccc2)CC1 (configuration not stated) | 2.2 | 10.3 | 5.2 | 53.2*
CC(C)Cn1[nH]c2c3c(ccc2c1=O)C(=O)c1ccccc1C3=O | 13.2 | 1.0 | -30.6 | 90.1*
CSc1cccc(NC(=O)CSc2ccc(Cl)cc2)c1 | 40.2 | 58.3 | -7.6 | 53.9*
O=c1c2ccccc2nnn1CSc1nnc(-c2cccc(S(=O)(=O)N3CCCCC3)c2)o1 | 13.8 | 19.4 | -11.0 | 71.2*
NS(=O)(=O)c1ccc(Nc2ncccc2[N+](=O)[O-])cc1 | 8.8 | 40.3 | -1.2 | 75.1*
CC(=O)NC(=S)Nc1ccc(S(=O)(=O)Nc2ncccn2)cc1 | nt | 3.7 | nt | nt
Fc1cccc(CN2CCN(Cc3nc(CCc4ccccc4)no3)CC2)c1 | -0.6 | 18.5 | 8.2 | 79.1*
CCN(CCNC(=O)C1CCN(Cc2nc(-c3cccc(Cl)c3)oc2C)CC1)c1ccccc1 | 48.4 | 94.6* | -35.0 | 32.7
O=C(CC1SC(=O)N(c2ccccc2)C1=O)Nc1ccccc1 (configuration not stated) | -7.1 | 22.4 | -0.5 | -1.7
O=C(CCN1CCC(c2ccccc2)C1)c1ccccc1 (configuration not stated) | -0.3 | -22.8 | -0.4 | 47.9
O=S(=O)(c1ccc(-c2csc(-c3cccnc3)n2)cc1)N1CCOCC1 | 13.6 | 17.5 | -6.6 | 68.4*
Cc1ccc(CNC(=O)c2ccc(N3CCCC3=O)cc2)cc1 | 8.1 | -6.6 | 3.8 | 1.4
C1CC(CN2CCOCC2)CN(Cc2nc(CC3CC3)no2)C1 (configuration not stated) | 5.6 | -7.4 | -4.3 | -1.9
O=C(Nc1nc(-c2ccccn2)cs1)C12CC3CC(CC(O)(C3)C1)C2 | 5.7 | 1.0 | 5.5 | 33.3
CCOC(=O)c1sc(Nc2ccccc2)nc1C | -3.5 | 31.8 | -5.7 | 0.6
CCOc1ccccc1NC(=O)CN1C(=O)C(C)SC(C)C1=O (configuration not stated) | 8.3 | -2.1 | 7.1 | -3.1
Cc1sc2ncnc(SCC(=O)NC(C)(C)C)c2c1C | -9.9 | 54.4 | 0.1 | 15.5
CCOc1ccccc1C(=O)N1CCN(C(c2ccccc2)c2ccccc2)CC1 | 7.6 | 35.3 | -5.2 | 95.3*
Cc1cc(Cl)n2nc(C)c(-c3ccc(Cl)cc3)c2n1 | 1.1 | 21.0 | -23.1 | 27.2
COc1ccc2c(c1)CCC(C)N2C(=O)C(=O)c1c[nH]c2ccccc12 (configuration not stated) | nt | 13.9 | nt | nt
OC1(c2ccccc2)CCN(Cc2ccccc2)C2CCCCC21 (configuration not stated) | 3.3 | -14.1 | 28.2 | 96.8*
